In the library only some 2.4% were active in any assay of this set; here they are far more common.
Pol beta inh: inhibitors of human DNA polymerase beta. P06746. Pol beta primer extension/strand displacement, fluorescence kinetic. Potency, µM (titrated, usually from 114 µM), without a hit: at the top dose activity change, negative = inhibition, actives largely listed as inhibitors. hit rate 1.3% among 340,000; further: on the % scale 0 is the no-effect control and ±100 the full control effect
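Pol beta (10 nM) was preincubated with compound for 15 min at room temperature. The reaction was then started with 50 nM substrate and read immediately and after a further 10 min at room temperature.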
POLK inh: inhibitors of human DNA polymerase kappa | purified Pol kappa, fluorescent DNA synthesis assay, 10 min | Potency, µM (highest dose often 107 µM), for the others: at the top dose activity, negative = inhibition, most hits filed as inhibitors | hit rate 0.53% among 400,000 | Q9UBT6; further: on the % scale 0 is the no-effect control and ±100 the full control effect
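Kinetic fluorescence screen: compound preincubated 15 min RT with 10 nM enzyme; 50 nM substrate (final) initiates; reads at 0/10 min.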
GLS inh: blocks human kidney-isoform glutaminase activity; Potency, µM (series often up to 45.5 µM), inactives show top-dose activity change, negative = inhibition, actives largely listed as inhibitors; AID 624170; GLS enzymatic activity, qHTS titration; hit rate 0.21% among 410,000; O94925; further: on the % scale 0 is the no-effect control and ±100 the full control effect
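Coupled fluorescence readout: glutamate oxidase/HRP/Amplex Red detect glutamate formed by hKGA from L-glutamine (1 mM solution added). Buffer 45 mM KH2PO4 pH 8.2, 0.02% Tween-20; reads at t0 and 30 min RT.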
POLH inh: DNA polymerase eta (human) inhibition. recombinant Pol eta, fluorescent DNA replication assay. Potency, µM (highest dose often 114 µM), inactives show top-dose activity change, negative = inhibition, most hits filed as inhibitors. hit rate 1.2% among 390,000. AID 588591; further: on the % scale 0 is the no-effect control and ±100 the full control effect
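Pol eta (10 nM) was preincubated with compounds for 15 min at room temperature, after which fluorescent replication substrate (50 nM final) was added to start the reaction. Fluorescence was read kinetically at 0 and 10 min.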
POLI inh: DNA polymerase iota (human) inhibition; Potency, µM (top dose mostly 115 µM), for the others: at the top dose activity, negative = inhibition, hits mostly inhibitors; Q9UNA4; hit rate 1% among 390,000; Pol iota fluorescent replication assay, 10 min; AID 588590
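Fluorescent replication assay read twice, at 0 min and 10 min after adding 50 nM (final) substrate. Enzyme (10 nM) and compounds were first incubated 15 min at room temperature; enzyme-free buffer wells were negative controls.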
APE1 inh: APE1 (human) endonuclease inhibition | P27695 | hit rate 0.35% among 350,000 | Potency, µM (highest dose often 65.8 µM), for the others: at the highest dose activity change, negative = inhibition, actives largely listed as inhibitors | recombinant APE1, TAMRA/BHQ-2 abasic DNA cleavage fluorescence;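 further: plate controls were vehicle for no effect and reference inhibitor for full effect; nearly all actives have a fitted effect of over 55% in size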
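Measures dequenching upon AP-site incision of a 5'-TAMRA/3'-BHQ-2 THF-containing duplex, 50 nM; human APE1 0.75 nM after 15 min room-temperature exposure to compound; kinetic three-point read at one-minute spacing.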
Numbers without * were called inactive; ? = inconclusive; . = no result shown; [ ] = remark or other dose. The call rests on the fitted dose curve; in most records, active means well fitted curve in the direction sought with a large enough effect; inconclusive means small, poorly fitted or top-dose-only effect, or another doubt; inactive means no such curve, though single readings can be large; an effect the other way counts as inactive or inconclusive. Potency means the concentration at half of the fitted maximal effect.

SMILES	Pol beta inh	POLK inh	GLS inh	POLH inh	POLI inh	APE1 inh
COc1ccc(N2C(=O)NC(=O)/C(=C\c3ccccc3[N+](=O)[O-])C2=O)cc1	0%	-13%	-23%	-18%	109%	1%
CC(C)Oc1cc(-n2c(=S)[nH]c3ccccc3c2=O)c(Cl)cc1Cl	-17%	-13%	0%	-12%	-1%	2%
CCS(=O)(=O)N1N=C(c2cccc(NS(C)(=O)=O)c2)CC1c1ccccc1 (centres undefined)	32µM*	-2%	-2%	45µM*	34%	-2%
CCN(CC)P(=O)(c1n(CC)cc[n+]1CC)N(CC)CC	10%	-1%	-20%	8%	31%	?
O=C1OC(c2cc(I)c(O)c(I)c2)(c2cc(I)c(O)c(I)c2)c2ccccc21	.	3.5µM*	25µM*	.	.	.
CN(C)C1C(=O)C(C(N)=O)=C(O)C2(O)C(=O)C3=C(O)c4c(O)cccc4C(C)(O)C3CC12 (centres undefined)	3.2µM*	?	?	-7%	?	-14%
O=C1N[C@H](Cc2ccccc2)C(=O)N2[C@@H]3[C@H](C[C@@H]12)c1ccccc1N3OOSc1ccccc1	.	-12%	11%	-7%	0%	.
CC(=O)Nc1cc(Cl)c(N=Cc2ccc(O)cc2O)cc1Cl	10µM*	-8%[60.1 µM]	8%	79µM*	?	1%
Cc1cc(/C=C2/C(=O)NC(=O)N(C)C2=O)c(C)n1-c1ccccc1	-2%	10%	-6%	-9%	-20%	-8%
O=c1[nH]sc2cc(F)ccc12	?	6%	7.9µM*	-4%	93%	0%
CCC(CO)(C(=O)OC1C[N+]2(C)CCC1CC2)c1ccccc1 (centres undefined)	34%	3%	6%	-13%	90%	-1%
CC[C@]1(O)CC(O[C@@H]2CC(N(C)C)C(O)C(C)O2)c2c(cc3c(c2O)C(=O)c2c(O)cccc2C3=O)C1C(=O)OC (some centres undefined)	.	6.3µM*	.	.	.	14µM*
Cc1ccc(-n2c(O)c(C=NCc3ccco3)c(=O)[nH]c2=S)cc1C	?	40µM*	0%	?	20µM*	?
COP(=O)(OC)C(Nc1ccc([N+](=O)[O-])cc1)c1ccccc1 (centres undefined)	20%	-2%	6%	1%	127%	18%
O=c1[nH]c(=O)n(Cc2ccco2)c(O)c1C=NCCN1CCOCC1	8%	-24%	?	10µM*	?	4%
Cc1c(N=Cc2c(O)n(Cc3ccccc3)c(=O)[nH]c2=O)c(=O)n(-c2ccccc2)n1C	-5%	4%	-9%	-19%	64%	-2%
COC(=O)C1=C(c2ccc(F)cc2OCc2ccccc2)C[C@@H]2CC[C@H]1N2C(=O)NCc1ccco1	.	?	2%	45µM*	?	-22%
CN(C(=O)Cc1ccc(Cl)c(Cl)c1)[C@@H](CN1CCCC1)c1cccc(OCC(=O)O)c1	.	-10%[19.4 µM]	.	.	.	8%
COc1ccccc1CNCCc1cccc(Cl)c1	.	.	-3%	-5%	.	.
COP(=O)(OC)/C(C=O)=N/Nc1ccc([N+](=O)[O-])cc1	22µM*	0%	5%	-1%	36%	-2%
Cc1ccc(Cl)cc1Nc1nn2c(=O)c3ccc(C(=O)NCc4cccs4)cc3nc2s1	8.9µM*	-6%[60.1 µM]	-17%	?	?	.
COc1cc2c(cc1O)[C@@H]1Cc3ccc(OC)c(O)c3CN1CC2	.	-5%	14%	?	10µM*	10%
O=c1[nH]c(=O)n(Cc2ccco2)c(O)c1C=NCc1ccco1	?	-28%	-25%	89µM*	40µM*	1%
COc1ccc(-n2c(O)c(/C=C3\C=Nc4ccc(Br)cc43)c(=O)[nH]c2=O)c(OC)c1	20%	-15%	-6%	79µM*	?	-25%
Cc1cc(C=C2C(=O)NC(=S)NC2=O)c(C)n1-c1ccc2c(c1)OCO2	89µM*	79µM*	-1%	20µM*	20µM*	8%
O=C1NC(=S)NC(=O)C1=Cc1ccc(OCc2ccccc2)cc1	.	-8%	143%	-10%	47%	.

From PubChem
